Experimental data published in PubChem BioAssay AID588549 (Broad Institute, 2011).
About 780 (0.22%) of roughly 360,000 compounds were called active. Shown is part of a subset that was picked to be rich in actives. Unmarked numbers belong to inactive results. Cut-off read from the data, not from the text of the source: active = inhibition above about 8.5% (passing the limit was not always enough); inconclusive = no clear call, values can overlap the other calls.

test system: Mycobacterium tuberculosis FadD28 fatty-acid-AMP ligase; assay: inhibitors of FadD28 bisubstrate probe binding, primary screen, biochemical, fluorescence polarization, single point (AID 588549); details: at 12.5 µM, hits give high values

Structure (SMILES)	inhibition
CC1(C)CC(=O)C=C(NCc2ccncc2)C1	1.4%
CS/C(=C\[N+](=O)[O-])Nc1ccc(C)cc1	2.23%
C=CCSc1ccc(S(=O)(=O)N2CCN(C)CC2)cn1	-0.339%
Cc1ccc(C(O)P(=O)(OC(C)C)c2ccc(N(C)C)cc2)cc1 (stereo not drawn)	0.612%
CCN(CC)S(=O)(=O)c1ccc(N2CC(C(=O)NCc3cccnc3)CC2=O)cc1 (stereo not drawn)	-2.96%
Cc1ccc(NC(=O)CSCC(=O)NC2CCCCC2)cc1	1.13%
CCOC(=O)c1ccccc1N1C(=O)C2Sc3[nH]c(=O)sc3C(/C=C/c3ccccc3)C2C1=O (stereo not drawn)	0.286%
O=C(Cn1c2[n+](c3ccc(C(F)(F)F)cc31)CCCCC2)Nc1c(F)cccc1F	4.18%
CCCS(=O)(=O)Nc1c(C(=O)O)[nH]c2ccccc12	1.47%
O=C(Nc1c2c(nn1-c1ccccc1)CS(=O)(=O)C2)C1CCCC1	-0.538%
O=C(CN1C(=O)NC2(CCCC2)C1=O)NCC1CCCO1 (stereo not drawn)	-1.47%
Cn1c(=O)cc(SCC(=O)N2CCCC2)c2cc(Cl)ccc21	-4.85%
O=S(=O)(Nc1ccc2nc(-c3ccco3)[nH]c2c1)c1ccccc1	-2.01%
CN1C(=O)CC(c2ccccc2)C1=O (stereo not drawn)	-1.61%
CSC1=NC2(C)CCCCC2C12C=CC(=O)C=C2 (stereo not drawn)	-1.74%
Cc1cc(-c2ccc(C)c(S(=O)(=O)Nc3ccc(S(N)(=O)=O)cc3)c2)on1	14.4% (active)
N#Cc1ccc(C(=O)OCC(=O)NC(=O)NC2CCCCC2)cc1	-1.55%
CC(C)CNC(=O)C(=O)NCC(c1ccc2c(c1)OCO2)N1CCOCC1 (stereo not drawn)	-1.64%
COc1ccccc1CCCNC(=O)C1CCC(=O)N(CCN2CCOCC2)C1 (stereo not drawn)	-0.246%
CN(C(=O)CN1C(=O)CCSc2ccc(S(=O)(=O)N3CCCC3)cc21)c1ccccc1	-0.827%
COCCNC(=O)CN(Cc1ccco1)C(=O)CCC(=O)Nc1nccs1	-3.92%
COc1ccc(C(CNC(=O)c2cccc(S(=O)(=O)Nc3ccccc3Cl)c2)N2CCOCC2)cc1 (stereo not drawn)	0.098%
CCCN(C(=O)c1nc2nccc(C)n2n1)c1c(N)n(Cc2ccccc2)c(=O)[nH]c1=O	0.906%
COc1ccccc1NC(=O)CSc1nnc(Cn2nnc(-c3ccccc3)n2)n1-c1ccccc1	-2.49%
CNS(=O)(=O)c1cnccc1N1CCN(c2cccc(C)c2)CC1	-0.922%
COc1cccc(C2CC(c3cccs3)=NN2C(=O)CSC2=NCCS2)c1OC (stereo not drawn)	-1.77%
COCCN(C(=O)c1ccccc1F)c1c(N)n(Cc2ccccc2)c(=O)[nH]c1=O	-1.47%

Structure (SMILES)	inhibition
COc1ccc(N2C(=O)/C(=C/c3ccco3)C(=O)NC2=S)cc1	32.5% (active)
COc1ccc(OC)c(C(=O)c2coc3ccc(O)c(CN4CCOCC4)c23)c1	-2.66%
Cc1ccc(S(=O)(=O)N2C[C@H]3C(=O)C[C@@H](c4cccc5ccccc45)N(S(=O)(=O)c4ccc(C)cc4)[C@H]3C[C@H]2c2ccc(Cl)cc2)cc1	-2.51%
O=C(O)c1ccccc1N=N/C(=N/Nc1cc(S(=O)(=O)O)ccc1O)c1ccccc1	8.82% (active)
CN(CC#CCC(c1ccccc1)c1ccccc1)C(C)(C)C	-4.42%
COc1cccc2c1C(=O)c1c(O)c3c(c(O)c1C2=O)CC(O)(C(C)=NNC(=O)c1ccc(Cl)c(Cl)c1)CC3OC1CC(N)C(O)C(C)O1 (stereo not drawn)	59.5% (active)
Cc1noc(C)c1-c1ccc(C(=O)NCc2ccncc2)c2occc12	-2.15%
Cc1ccc(/C([O-])=C(/C(=S)NCc2ccco2)[n+]2ccccc2)cc1[N+](=O)[O-]	1.32%
COc1cccc(/C=N/Nc2ccc(S(=O)(=O)Nc3ccccc3C(=O)O)cc2[N+](=O)[O-])c1O	35.4% (active)
COc1cc(OC)cc(C(=O)NC2CCN(C(=O)N3c4ccccc4Sc4ccccc43)CC2)c1	-5.05%
OC1CN=C2Sc3ccccc3N2C1 (stereo not drawn)	-1.93%
CCC(=O)Nc1cccc(NC(=O)CSc2nnc(-c3ccc(NS(C)(=O)=O)cc3)n2C)c1	1.19%
Cc1cccc(CN2CCN(C3CN(Cc4ccccc4)S(=O)(=O)C3)CC2)c1 (stereo not drawn)	-1.16%
CC(=O)c1c(N2CCN(c3ccc(F)cc3)CC2)nc(=S)n(-c2ccccc2)c1C	-1.67%
COc1ccc(SCc2noc(C(=O)NCC3CCCO3)c2C(=O)O)cc1 (stereo not drawn)	0.0895%
COc1cc(O)c2c(=O)c3c(O)c(O)ccc3oc2c1OC	-0.783%
O=S(=O)(NCCCCCCNS(=O)(=O)c1c(F)cccc1F)c1ccc2c(c1)OCCO2	-2.1%
Cc1ccc(S(=O)(=O)N2CCOCC2)cc1NC(=O)CSc1nnc(N)s1	1.4%
Cc1cc(OCCCC(=O)Nc2cc(S(=O)(=O)N3CCOCC3)ccc2N2CCOCC2)ccc1Cl	0.172%
CCCCN1C(=O)C(CC(=O)NCc2cccs2)CC(C(=O)N2CCOCC2)=C1C (stereo not drawn)	-1.02%
CC(=O)c1nn(-c2cccc(C(F)(F)F)c2)c(=O)[nH]c1=O	-2.32%
CCOCN(C(=O)Cn1c(C(C)O)nc2ccccc21)c1c(C)cccc1CC (stereo not drawn)	-5.11%
COc1c(O)cc2oc(-c3ccc(O)c(O)c3)cc(=O)c2c1O	13.9% (active)
C/C(=N\Nc1cccc(C(=O)O)c1)c1ccc2c(c1)Nc1ccccc1S2	13.8% (active)
COc1ccc(S(=O)(=O)NC(=O)C2(C)CCN2C(=O)COc2ccc(Cl)cc2)cc1 (stereo not drawn)	-5.43%
O=S(=O)(NCC1OCCc2ccccc21)c1ccccc1 (stereo not drawn)	-0.133%
